Hit rate of the full screen: of about 400,000 compounds, about 3,700 (0.93%) were called active. Roughly 3% stayed inconclusive and do not appear here. Only a selection was taken, and actives are over-represented in it overall. A number with no mark means an inactive call. Calls come from the whole dose curve; as a rule, active = well fitted inhibition curve with a large enough effect; inconclusive = small, poorly fitted or top-dose-only effect, or another doubt; inactive = no such curve, though single readings can be large or run the other way.
% is set by controls: 0 for no effect and ±100 for the full control effect; potency is the fitted concentration of half-maximal effect.

Chain of Vitamin D3 receptor (Homo sapiens) (P11473 whole entry, looked up): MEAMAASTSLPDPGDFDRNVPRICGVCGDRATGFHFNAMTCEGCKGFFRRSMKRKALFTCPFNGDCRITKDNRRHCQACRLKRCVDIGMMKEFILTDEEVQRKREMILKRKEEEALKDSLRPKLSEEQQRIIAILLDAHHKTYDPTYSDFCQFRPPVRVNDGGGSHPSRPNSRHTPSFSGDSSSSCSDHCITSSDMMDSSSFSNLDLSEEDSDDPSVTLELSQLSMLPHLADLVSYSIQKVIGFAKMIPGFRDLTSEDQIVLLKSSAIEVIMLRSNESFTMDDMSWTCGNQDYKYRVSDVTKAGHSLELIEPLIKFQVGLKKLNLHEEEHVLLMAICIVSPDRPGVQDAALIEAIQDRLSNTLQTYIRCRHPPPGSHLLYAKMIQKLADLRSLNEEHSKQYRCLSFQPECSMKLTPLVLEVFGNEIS

In the test the target is Vitamin D3 receptor (Homo sapiens) (UniProt P11473). Description: Inhibitors of the vitamin D receptor (VDR): qHTS. The conditions noted are these: VDR-SRC2-3 peptide fluorescence polarization, 2 h; max response, negative = inhibition: stronger effect = lower value. The gist of the method:
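VDR–SRC2-3 interaction, FP format. Cmpds 23 nl via pintool, brief spin, 2 h ambient incubation.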
For orientation: qHTS replaces the single test concentration by a dilution series.
On to `COc1ccc2c(c1)C(=C(C#N)C#N)C(=O)N2CCc1ccccc1`, for which the Potency was 50.1 µM (active).
For `CCOc1cc(-c2nnc(SCC(=O)NC3CCCCC3)nc2-c2ccc(OC)c(OCC)c2)ccc1OC`, the max response, negative = inhibition is 15.8%.
Same read-out and setting: for `COc1cc(C(=O)Nc2ccc(-n3c(C)nc4ccccc4c3=O)cc2)cc(OC)c1OC` the value was -3.22%.
On to `O=C(c1csnn1)N1CCC[C@@]2(CCN(c3cccc(-c4ccccc4)c3)C2)C1`, for which the Potency was 44.7 µM (active).
As for `O=C(/C=C/c1cn(CC(O)CN2CCc3ccccc32)c2ccccc12)c1ccc(Br)cc1` (stereo unspecified), the max response, negative = inhibition was 25.1%.
Same read-out and setting: for `Cc1ccc(C)c(NC(=S)NCC(c2cccnc2)N2CCOCC2)c1` (stereo unspecified) the value was -7.85%.
Regarding `CCCCCCCC1=Cc2ccc(F)cc2C(C(C(=O)OC)C(=O)OC)N1C(=O)OC` (stereo unspecified), the max response, negative = inhibition was 2.51%.
Consider `CC(C)(C)NC(=O)NC(=O)COC(=O)C1c2ccccc2Oc2ccccc21`, for which the max response, negative = inhibition was -16.6%.
As for `COc1cc(C2CC(=O)N3CN(Cc4ccccc4)CSC3=C2C#N)ccc1OCc1ccccc1` (stereo unspecified), the Potency is 22.4 µM (active).
Regarding `COc1ccc(-c2onc(C)c2C)cc1S(=O)(=O)NCC1CCN(Cc2cccc(F)c2)CC1`, the max response, negative = inhibition was -0.795%.
With `Oc1c(C(c2ccccc2Cl)N2CCOCC2)sc2nc(-c3ccco3)nn12` (stereo unspecified), the max response, negative = inhibition is 10.6%.
Take `CCn1cc(C(=O)NCC2COc3ccccc3O2)c2cc(OC)c(OC)cc2c1=O` (stereo unspecified): the max response, negative = inhibition is -12.1%.
Regarding `COc1ccc(NC(=O)C2CCCN(S(=O)(=O)c3cccc4nonc34)C2)cc1Cl` (stereo unspecified), the max response, negative = inhibition was -11.1%.
With `COc1ccc(-c2nc3nc(C)cc(C)n3c2Nc2c(C)cccc2C)cc1`, the max response, negative = inhibition was -18.2%.
As to `CCCCN1C(=O)/C(=C(/C#N)C(N)=O)c2ccccc21`, the Potency was 50.1 µM (active).
`O=C(Oc1ccccc1C(=S)N1CCCCC1)c1cc([N+](=O)[O-])cc([N+](=O)[O-])c1`: the Potency was 89.1 µM (active).
In the case of `c1ccc2c(C[n+]3csc4ccccc43)cccc2c1`, the Potency is 44.7 µM (active).
Turning to `CC(C)c1ccc(S(=O)(=O)Nc2ccc(O)c(Sc3nc4ccccc4s3)c2)cc1`, the max response, negative = inhibition was -4.7%.
Consider `CC(Sc1nnnn1C)C(=O)NC(=O)NC1CCCCC1` (stereo unspecified), for which the max response, negative = inhibition is 15%.
In the case of `OC[C@@H]1O[C@H](n2cnc3c(SCc4ccccc4)ncnc32)[C@H](O)[C@H]1O`, the max response, negative = inhibition was -14.3%.
Turning to `CNS(=O)(=O)c1cccc(C(=O)NCC2CCCCC2)c1`, the max response, negative = inhibition was 12.7%.
Same read-out and setting: for `COc1cccc(Cn2c(=O)c(-c3ccccc3)nc3cnc(OC)nc32)c1` the value was -7.36%.
Regarding `COc1ccc(CNC(=O)C2=Cc3cccc(OC)c3OC2)cc1OC`, the max response, negative = inhibition was -2.19%.
With `COCCNC(=O)Nc1ccc2nc(-c3ccco3)c(-c3ccco3)nc2c1`, the Potency was 79.4 µM (active).
With `COc1ccccc1NC(=O)/C=C/C(N)=O`, the max response, negative = inhibition was 1.2%.
The same measure, in the same setting: with `COc1ccc(CCC(=O)NCc2ccc3c(c2)CCN3C(=O)c2ccc(F)cc2)cc1` the figure was 1.51%; with `Cc1ccc(C(=O)Nc2ccc(OCc3cc(=O)n4c(C)csc4n3)cc2)cc1`, -1.83%; with `COc1ccccc1Nc1nc(N)nc(N)c1S(=O)(=O)c1ccccc1`, 15.2%.
As to `CC1(C)OC2CO[C@]3(COS(N)(=O)=O)OC(C)(C)OC3C2O1` (stereo partly specified), the max response, negative = inhibition is -14.1%.
Same read-out and setting: for `COc1ccc(-c2nc3scc(CCNS(=O)(=O)c4cc(F)ccc4OC)n3n2)cc1OC` the value was 0.564%; for `CC(=O)OC1CCC2(O)CC1(C)CCC1C2CC1(C)C` (stereo unspecified), -16.3%.
Same read-out and setting: for `CN(C)c1nccc(NCc2ccccc2)c1C#N` the value was 28.6%.
Consider `CN(Cc1ccccc1)C(=O)c1cc2c(=O)n(C)c3ccccc3c2s1`, for which the max response, negative = inhibition was -5.87%.
Turning to `CCOc1ccc(Nc2c(S(=O)(=O)c3ccccc3)cnc3ccccc23)cc1`, the max response, negative = inhibition is -2.09%.
Same read-out and setting: for `Cc1cc(NC(=O)CSc2ncc(C(=O)Nc3ccc(Cl)cc3)c(=O)n2C)no1` the value was 4.19%.
`O=[N+]([O-])c1ccc(S(=O)(=O)N2CCN(c3nc(-c4ccccc4)nc4ccccc34)CC2)cc1`: the max response, negative = inhibition was -8.98%.
On to `Cc1cnc(CNc2nc(-c3cccnc3)nc3ccccc23)cn1`, for which the max response, negative = inhibition was -20.5%.
Take `COc1ccc(Br)cc1C1C2C=CCC(C)C2C(=O)N1Cc1ccccc1` (stereo unspecified): the max response, negative = inhibition is -6.47%.
As for `Cc1ccc(C)c(N2CCN(C(=O)Cn3ncc4c(=O)oc5ccc(C)cc5c43)CC2)c1`, the max response, negative = inhibition is -7.32%.
On to `CC(C)c1ccc(C2CC(=O)N3CN(C4CCCCC4)CSC3=C2C#N)cc1` (stereo unspecified), for which the Potency is 14.1 µM (active).
For the compound `O=C(O)CSc1ccc(S(=O)(=O)N2CCCC2)cn1`, the max response, negative = inhibition is 10.8%.
As for `Cc1ccc(-c2nc3ccccn3c2Nc2ccc(F)cc2)o1`, the max response, negative = inhibition is -13.1%.
For `Oc1c(C=Nc2cccc3nsnc23)ccc2ccccc12`, the Potency was 79.4 µM (active).
As to `CCOC(=O)C1(CCOC)CCN(Cc2ccc(C(=O)OC)cc2)CC1`, the max response, negative = inhibition was 15.5%.
Turning to `O=C(Nc1c(C(=O)N2CCN(c3ccc(F)cc3)CC2)oc2ccccc12)c1ccco1`, the max response, negative = inhibition is -2.38%.
Take `O=C1NN(c2ccccc2)C(=O)/C1=C/c1ccc(-c2cccc(C(=O)O)c2)o1`: the Potency is 89.1 µM (active).
For `Cc1ccc(C(=O)N2CCCC2)c(F)c1F`, the Potency was 44.7 µM (active).
Take `CCCCOc1ccc(CN2C(=O)C(=O)c3cc(Br)cc(C)c32)cc1OC`: the Potency is 14.1 µM (active).
As for `Cc1ccc(OCC(=O)Nc2ccc(Cl)c(-c3nc4ccccc4[nH]3)c2)cc1C`, the max response, negative = inhibition is 2.81%.
On to `COc1ccc(CCNC(=O)CCCCn2c(=O)c3ccccc3n(Cc3ccccc3C)c2=O)cc1OC`, for which the max response, negative = inhibition was 7.91%.
For the compound `Cc1ccc(-c2cc(-c3coc4ccccc4c3=O)c3c(n2)-c2cc(Cl)ccc2OC3)cc1`, the max response, negative = inhibition was 2.47%.
`COc1ccc(S(=O)(=O)Nc2cccc3cccnc23)c(N)c1`: the max response, negative = inhibition was -18.8%.
For the compound `C=C(C(C)=O)C(O)c1ccc([N+](=O)[O-])cc1` (stereo unspecified), the Potency was 50.1 µM (active).
In the case of `Cc1ccc(S(=O)(=O)c2nc(-c3cccs3)oc2NCc2cccnc2)cc1`, the max response, negative = inhibition was -8.24%.
Consider `Cc1ccc(OC(=O)CCC(=O)Nc2ccc(Br)cc2)cc1`, for which the max response, negative = inhibition is 4.03%.
Turning to `O=C(c1ccco1)N1CCC[C@@]2(CCN(c3ccccc3)C2)C1`, the Potency is 44.7 µM (active).
Take `C=CC(=O)c1ccc2ccccc2c1`: the Potency is 1.78 µM (active).
For `O=C(CN1CCSc2ccccc21)N1CCN(c2ccccc2)CC1`, the max response, negative = inhibition was 16.3%.
In the case of `CCOC(=O)c1c(S(=O)(=O)N2CCCC(C(=O)NCc3ccc(F)cc3)C2)c(C)n(CC)c1C` (stereo unspecified), the max response, negative = inhibition is 12%.
The same measure, in the same setting: for `COc1cc(CNCCSc2nnnn2C)ccc1OCc1ccc(Cl)cc1Cl` the value was 1.83%; for `O=C(CSc1nnc(-c2ccccc2F)o1)Nc1cccc(C(F)(F)F)c1`, -10.5%; for `N#CC1=C(N)Oc2n[nH]c(CSc3ccccc3)c2C12C(=O)Nc1ccccc12` (stereo unspecified), 12%.
Consider `O=c1[nH]c2ccccc2s1`, for which the max response, negative = inhibition was 1.06%.
As to `Nc1ccccc1SC(C[N+](=O)[O-])c1ccccc1` (stereo unspecified), the Potency was 3.55 µM (active).
For `CCOC(=O)C1CCCN(C(=O)CN(c2ccc(OC)cc2)S(=O)(=O)c2c(C)noc2C)C1` (stereo unspecified), the max response, negative = inhibition was -22.5%.
Take `CCOc1ccc(CC(=O)NCCc2csc3nc(-c4ccccc4F)nn23)cc1`: the max response, negative = inhibition was 13.3%.
For the compound `CCOC(=O)c1cnc2c(C)cc(Cl)cc2c1NCCc1ccc(OC)c(OC)c1`, the max response, negative = inhibition was 2.98%.
As to `COc1cc(Cl)c(C)cc1NC(=O)CCc1nc2cccnc2n1Cc1cccs1`, the max response, negative = inhibition is 3.57%.
For `COc1ccc(-c2nc(CN3CCC(C(=O)NCc4ccccc4)CC3)c(C)o2)cc1OC`, the max response, negative = inhibition is -18.6%.
In the case of `CCc1ccccc1NC(=O)c1sc2nc3c(cc2c1N)CN(Cc1ccccc1)CC3`, the max response, negative = inhibition was -9.37%.
In the case of `CCOC(=O)C1=NO[C@@]2(C=C(Br)C(=O)[C@H]3O[C@H]32)C1`, the Potency is 11.2 µM (active).
Consider `Cn1c(N)c(C(=O)COC(=O)/C=C/c2cccc(C(F)(F)F)c2)c(=O)n(C)c1=O`, for which the max response, negative = inhibition was 8.93%.
On the same count and under the same terms, with `Cn1cc(-c2nc3cnc(N4CCNCC4)nc3n(CCC#N)c2=O)c2ccccc21` the figure was -5.94%; with `CCN(CC)c1nc(C#N)nc(OC)n1`, -23.3%.
On to `Cc1cccn2c(=O)c(C(=O)NC(C)c3ccccc3)cnc12` (stereo unspecified), for which the max response, negative = inhibition is -16%.
Consider `COc1ccc(N2CCN(c3nc(-c4ccccc4F)nc4ccccc34)CC2)cc1`, for which the max response, negative = inhibition was 21.1%.
As for `O=C(NNC1CC(=O)N(c2cccc(Cl)c2)C1=O)c1cccnc1` (stereo unspecified), the max response, negative = inhibition is 4.73%.
Turning to `Cc1oc2ncnc(N3CCOCC3)c2c1C(=O)NCCc1ccccc1`, the max response, negative = inhibition is 9.03%.
In the case of H-EHIPA-OH, the max response, negative = inhibition is 2.51%.
Regarding `CN(C)c1ccc(N/C=C/C(=O)C(F)(F)F)cc1`, the Potency is 25.1 µM (active).
`COC(=O)/C=C\C(=O)Nc1cccc([N+](=O)[O-])c1`: the Potency is 22.4 µM (active).
On to `N#Cc1c(C(F)(F)F)cc(-c2ccc(Cl)cc2)nc1SCC(=O)O`, for which the max response, negative = inhibition is -2.18%.
Same read-out and setting: with `C#CCN1C(=O)C(O)(CC(=O)c2cc(OC)ccc2OC)c2ccccc21` (stereo unspecified) the figure was -3.89%; with `Cc1ccc(S(=O)(=O)c2nc(-c3cccs3)oc2N2CCCCC2)cc1`, 28.2%; with `Cc1ccccc1CSc1nc2c([nH]c3ccccc32)c(=O)n1C`, 2.18%.
Regarding `CCOc1cccc(CC(=O)N2CCc3c([nH]c4ccccc34)C2c2ccc(OC)cc2)c1OCC` (stereo unspecified), the max response, negative = inhibition is 11.9%.
As to `N#CC1=C(N)Oc2[nH]c(=S)[nH]c(=O)c2C12C(=O)Nc1ccccc12` (stereo unspecified), the Potency is 44.7 µM (active).
In the case of `COc1ccc(CC(=O)NCCc2sc3nc(-c4ccc(OC)cc4)nn3c2C)cc1`, the max response, negative = inhibition was 5.32%.
With `COc1cc(/C=C2/C(=O)ON=C2C)ccc1OCc1cccc(F)c1`, the Potency is 25.1 µM (active).
For the compound `Cc1cccc(-c2nc(SCc3ccc(Br)cc3)n3[nH]c(=O)cc3n2)c1`, the max response, negative = inhibition is 11.8%.
In the case of `C#CCOc1ccc(C2CC(=O)Nc3c2c(C)nn3-c2nc(C)cc(C)n2)cc1` (stereo unspecified), the max response, negative = inhibition is 10.7%.

The record behind these values is PubChem BioAssay AID504847 (National Center for Advancing Translational Sciences (NCATS), 2011).
